# Test results from PubChem BioAssay (NCATS).
# Results filed as inconclusive are left out. Activity calls are given as the source filed them. Unless noted, calls come from the whole dose curve; as a rule, active = well fitted curve in the direction sought with a large enough effect; inconclusive = small, poorly fitted or top-dose-only effect, or another doubt; inactive = no such curve, though single readings can be large; an effect the other way counts as inactive or inconclusive.
# Assays:
# [1] = Cell Viability - LYMP2-022 (AID 987); details: LYMP2-022 lymphoblastoid cell viability; series mostly up to 92.2 µM; note: nearly all actives have a fitted effect of over 55% in size
# In short: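 In this qHTS cytotoxicity screen, compound titrations were incubated 24 hr at 37 C with human lymphoblastoid cells in complete medium. Luciferase-based ATP luminescence provided the viability signal.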
# [2] = qHTS assay to identify small molecules that stimulate interleukin-8 (IL-8) secretion (AID 651758; active = well fitted activation curve with a large enough effect in the signal ratio; the % refers to the signal ratio); details: HTRF ratio (665/615); series mostly up to 92.2 µM
# In short: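 Secreted IL-8 measured homogeneously by TR-FRET (two labelled anti-IL-8 antibodies, 1-3 h at room temperature) after a 16 h, 37 C compound treatment of THP-1 cells at 2000 cells/well.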
# [3] = Cell Viability - LYMP1-002 - Assay at 16 hr (AID 948); details: LYMP1-002 lymphoblastoid cell viability; series mostly up to 92.2 µM
# In short: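 Seed 2500 LYMP1-002 cells per well in complete medium and hold 5 hr at 37 C. Add compound across a concentration series and incubate 16 hr at 37 C. Add CellTiter-Glo, wait 30 min at room temperature, read luminescence.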
# [4] = qHTS assay for small molecule antagonists of the retinoid-related orphan receptor gamma (ROR-gamma) signaling pathway - cell viability counter screen (AID 720652; active = well fitted curve in the direction sought with a large enough effect in the repeat runs; an effect the other way counts as inactive or inconclusive;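 note: compound exposure lasted 16 hr before ATP read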); details: RORgamma reporter cell line viability counter screen; series mostly up to 92.2 µM
# In short: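 ATP-based viability readout in the ROR-gamma reporter CHO cells after 16 hr compound exposure under doxycycline induction.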
# Potency is the fitted concentration of half-maximal effect.
compound,measurement,setting,value
c1cc(OCC2CO2)cc(OCC2CO2)c1 (centres undefined),Potency,[1],31.6 µM (active)
same,Potency,[2],42.2 µM (active)
O=Nc1ccc(Nc2ccccc2)cc1,Potency,[3],10 µM (active)
C=C1CC[C@H](O)C/C1=C/C=C1\CCC[C@]2(C)[C@@H]([C@H](C)CCCC(C)C)CC[C@@H]12,Potency,[4],66.8 µM (active)
